# Measured values: PubChem BioAssay (Tox21)
# “And” between values parts separate entries of the source, which are not always exact repeats. Equal entries are not always repeated. Results filed as inconclusive are left out. Where a call stands in place of a potency, no number is given. A number with no mark means an inactive call. The source made the active and inactive calls. The call rests on the fitted dose curve; in most records, active means well fitted curve in the direction sought with a large enough effect in the repeat runs; inconclusive means weak or mixed curves; inactive means no such curve, though single readings can be large; an effect the other way counts as inactive or inconclusive.
# How the values were obtained:
# [1] = target: Cytochrome P450 2C19 (Homo sapiens) (UniProt P33261); experiment: Cytochrome P450 Family 2 Subfamily C Member 19 (CYP2C19) small molecule antagonists: luciferase reporter qHTS assay (AID 1671197); further: nearly all actives have a fitted effect of over 65% in size; on activity change, negative = inhibition: series mostly up to about 120 µM
# Chain of Cytochrome P450 2C19 (Homo sapiens) (P33261 whole entry, looked up): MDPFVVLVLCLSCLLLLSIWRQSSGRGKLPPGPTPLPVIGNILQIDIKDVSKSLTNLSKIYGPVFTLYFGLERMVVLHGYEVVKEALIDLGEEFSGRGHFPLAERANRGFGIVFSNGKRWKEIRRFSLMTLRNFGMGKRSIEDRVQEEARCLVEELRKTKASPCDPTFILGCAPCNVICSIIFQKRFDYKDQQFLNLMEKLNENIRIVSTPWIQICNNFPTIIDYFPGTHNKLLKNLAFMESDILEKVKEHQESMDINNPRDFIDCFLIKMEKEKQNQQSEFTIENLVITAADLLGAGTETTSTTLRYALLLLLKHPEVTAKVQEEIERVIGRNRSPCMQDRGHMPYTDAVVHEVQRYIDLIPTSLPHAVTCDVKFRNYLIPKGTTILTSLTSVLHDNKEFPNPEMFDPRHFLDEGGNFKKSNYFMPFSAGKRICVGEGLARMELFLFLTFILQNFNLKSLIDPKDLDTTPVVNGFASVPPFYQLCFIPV
# Outline: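 Inhibition of CYP2C19 was scored from loss of luminescence in a P450-Glo proluciferin substrate assay, NADPH-started and run 1 h at 37C, with ketoconazole as positive control.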
# [2] = target: Cytochrome P450 2C9 (Homo sapiens) (UniProt P11712); experiment: Cytochrome P450 Family 2 Subfamily C Member 9 (CYP2C9) small molecule antagonists: luciferase reporter qHTS assay (AID 1671198); further: nearly all actives have a fitted effect of over 50% in size; on activity change, negative = inhibition: series mostly up to about 120 µM
# Chain of Cytochrome P450 2C9 (Homo sapiens) (P11712 whole entry, looked up): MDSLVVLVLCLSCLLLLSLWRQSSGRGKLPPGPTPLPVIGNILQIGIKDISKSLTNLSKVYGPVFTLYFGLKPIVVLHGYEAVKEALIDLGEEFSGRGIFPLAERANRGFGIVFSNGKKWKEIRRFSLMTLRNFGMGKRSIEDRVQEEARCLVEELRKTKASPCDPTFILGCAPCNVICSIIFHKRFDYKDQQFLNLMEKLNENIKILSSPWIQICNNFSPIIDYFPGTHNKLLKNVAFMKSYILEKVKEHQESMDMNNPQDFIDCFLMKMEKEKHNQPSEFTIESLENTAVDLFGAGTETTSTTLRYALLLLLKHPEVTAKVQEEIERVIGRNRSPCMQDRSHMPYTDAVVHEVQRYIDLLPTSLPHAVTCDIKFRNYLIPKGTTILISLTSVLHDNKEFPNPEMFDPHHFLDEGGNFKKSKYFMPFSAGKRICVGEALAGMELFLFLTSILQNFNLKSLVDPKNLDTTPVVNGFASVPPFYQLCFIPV
# Outline: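 P450-Glo proluciferin substrate with CYP2C9 enzyme; 10 min RT preincubation, then NADPH regeneration 1 h at 37C; luciferin detection reagent 20 min RT, luminescence in relative luminescence units.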
# [3] = target: Cytochrome P450 1A2 (Homo sapiens) (UniProt P05177); experiment: Cytochrome P450 Family 1 Subfamily A Member 2 (CYP1A2) small molecule antagonists: luciferase reporter qHTS assay (AID 1671199); further: nearly all actives have a fitted effect of over 50% in size; on activity change, negative = inhibition: series mostly up to about 120 µM
# Chain of Cytochrome P450 1A2 (Homo sapiens) (P05177 whole entry, looked up): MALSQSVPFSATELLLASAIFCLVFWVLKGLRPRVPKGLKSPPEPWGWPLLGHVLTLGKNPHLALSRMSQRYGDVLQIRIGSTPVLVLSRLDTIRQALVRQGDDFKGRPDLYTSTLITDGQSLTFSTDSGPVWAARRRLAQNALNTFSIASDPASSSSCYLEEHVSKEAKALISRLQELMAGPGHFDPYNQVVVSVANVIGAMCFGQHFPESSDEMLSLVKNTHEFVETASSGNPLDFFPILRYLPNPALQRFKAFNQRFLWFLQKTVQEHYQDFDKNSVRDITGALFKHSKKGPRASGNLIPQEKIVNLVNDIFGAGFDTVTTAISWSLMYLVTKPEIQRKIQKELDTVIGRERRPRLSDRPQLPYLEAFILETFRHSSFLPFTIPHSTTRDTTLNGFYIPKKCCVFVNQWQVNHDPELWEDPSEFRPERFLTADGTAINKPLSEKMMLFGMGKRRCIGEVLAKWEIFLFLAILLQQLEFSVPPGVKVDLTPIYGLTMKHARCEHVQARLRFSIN
# Outline: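 P450-Glo CYP1A2 enzyme–proluciferin substrate mix with compound 10 min at room temperature, then NADPH regeneration 1 h at room temperature. Luciferin detection reagent added, luminescence read after 20 min; furafylline positive control.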
# [4] = target: Voltage-gated inwardly rectifying potassium channel KCNH2 (Homo sapiens) (UniProt Q12809); experiment: Human Ether-a-go-go-Related Gene (hERG) channel small molecule antagonists: fluorescence cell-based qHTS assay (AID 1671200); further: nearly all actives have a fitted effect of over 50% in size;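 on activity change, negative = inhibition: hERG-expressing U2OS cells given a thallium stimulus after FluxOR II dye loading; series mostly up to about 77 µM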
# Chain of Voltage-gated inwardly rectifying potassium channel KCNH2 (Homo sapiens) (Q12809 whole entry, looked up): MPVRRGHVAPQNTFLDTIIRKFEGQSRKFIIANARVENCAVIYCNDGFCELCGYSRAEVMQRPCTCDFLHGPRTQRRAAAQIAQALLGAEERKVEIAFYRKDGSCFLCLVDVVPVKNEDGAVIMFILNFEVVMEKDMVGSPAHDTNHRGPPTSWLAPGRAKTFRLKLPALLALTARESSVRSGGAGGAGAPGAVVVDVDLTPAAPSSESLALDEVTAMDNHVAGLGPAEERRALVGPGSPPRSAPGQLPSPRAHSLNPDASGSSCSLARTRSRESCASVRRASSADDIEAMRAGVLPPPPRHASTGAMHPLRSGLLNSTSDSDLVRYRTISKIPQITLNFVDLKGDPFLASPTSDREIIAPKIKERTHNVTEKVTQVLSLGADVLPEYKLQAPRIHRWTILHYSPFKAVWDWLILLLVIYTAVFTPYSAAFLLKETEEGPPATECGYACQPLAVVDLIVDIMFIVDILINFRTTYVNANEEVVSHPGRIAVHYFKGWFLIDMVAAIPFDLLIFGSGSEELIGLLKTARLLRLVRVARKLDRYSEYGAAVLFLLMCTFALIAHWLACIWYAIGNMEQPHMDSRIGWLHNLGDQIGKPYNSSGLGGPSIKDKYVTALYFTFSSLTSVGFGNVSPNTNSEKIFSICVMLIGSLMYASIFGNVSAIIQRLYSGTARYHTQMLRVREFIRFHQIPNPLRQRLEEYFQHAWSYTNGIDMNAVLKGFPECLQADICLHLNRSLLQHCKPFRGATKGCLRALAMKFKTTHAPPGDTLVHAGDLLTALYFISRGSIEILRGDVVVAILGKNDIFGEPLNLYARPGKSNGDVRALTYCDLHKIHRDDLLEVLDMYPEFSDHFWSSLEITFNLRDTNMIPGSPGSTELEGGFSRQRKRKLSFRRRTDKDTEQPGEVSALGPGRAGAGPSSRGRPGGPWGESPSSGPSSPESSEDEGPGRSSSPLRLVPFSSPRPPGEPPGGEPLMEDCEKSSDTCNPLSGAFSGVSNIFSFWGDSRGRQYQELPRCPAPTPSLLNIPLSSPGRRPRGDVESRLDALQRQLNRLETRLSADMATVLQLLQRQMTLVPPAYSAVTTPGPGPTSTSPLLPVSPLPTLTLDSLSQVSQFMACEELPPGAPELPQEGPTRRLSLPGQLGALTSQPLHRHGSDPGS
# Outline: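 U2OS cells expressing the channel were plated at 1000 cells/well, incubated overnight at 37 C, then loaded with FluxOR II thallium-sensitive dye for 1 h at room temperature in the dark, with a further 10 min at room temperature before stimulation.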
# [5] = target: Cytochrome P450 3A4 (Homo sapiens) (UniProt P08684); experiment: Cytochrome P450 Family 3 Subfamily A Member 4 (CYP3A4) small molecule antagonists: luciferase reporter qHTS assay (AID 1671201); further: nearly all actives have a fitted effect of over 50% in size; on activity change, negative = inhibition: series mostly up to about 120 µM
# Chain of Cytochrome P450 3A4 (Homo sapiens) (P08684 whole entry, looked up): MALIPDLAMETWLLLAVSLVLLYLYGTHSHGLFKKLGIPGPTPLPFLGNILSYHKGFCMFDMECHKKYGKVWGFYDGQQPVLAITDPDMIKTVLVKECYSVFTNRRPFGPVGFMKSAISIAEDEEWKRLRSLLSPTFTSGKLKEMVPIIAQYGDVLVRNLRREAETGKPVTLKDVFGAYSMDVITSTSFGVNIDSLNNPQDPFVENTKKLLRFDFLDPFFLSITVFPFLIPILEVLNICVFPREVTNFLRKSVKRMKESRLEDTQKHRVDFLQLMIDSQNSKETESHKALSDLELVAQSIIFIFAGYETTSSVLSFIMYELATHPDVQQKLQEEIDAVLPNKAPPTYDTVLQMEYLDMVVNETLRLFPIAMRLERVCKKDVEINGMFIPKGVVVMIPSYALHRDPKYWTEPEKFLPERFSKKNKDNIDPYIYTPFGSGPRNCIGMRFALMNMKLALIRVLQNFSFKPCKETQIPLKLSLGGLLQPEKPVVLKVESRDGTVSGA
# Outline: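 P450-Glo CYP3A4 system with proluciferin substrate; compounds preincubated 10 min RT with enzyme-substrate mix, then NADPH regeneration added for 1 h RT. Detection reagent 20 min, luminescence read as relative luminescence units.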
# Potency means the concentration at half of the fitted maximal effect.
compound,measurement,setting,value
CCOC(=O)CC(=O)C(=O)OCC,Potency,[1],35.6 µM (active)
same,Potency,[2],39.9 µM (active)
same,Potency,[3],31.7 µM (active)
same,Potency,[4],49 µM (active)
same,Potency,[5],71 µM (active)
Cc1oc(C)c(C(=O)Nc2ccccc2)c1C,Potency,[1],35.6 µM (active)
same,Potency,[2],35.6 µM (active)
same,Potency,[3],15.9 µM (active)
same,Potency,[4],inactive
same,Potency,[5],inactive
COC(OC)(C(=O)c1ccccc1)c1ccccc1,Potency,[1],10 µM (active)
same,Potency,[2],20 µM (active)
same,Potency,[3],inactive
same,Potency,[4],inactive
same,Potency,[5],inactive
C=CC(C)(C)CC(=O)OC,Potency,[1],35.7 µM (active)
same,Potency,[2],35.7 µM (active)
same,Potency,[3],20.1 µM (active)
same,Potency,[4],inactive
same,Potency,[5],63.5 µM (active)
Oc1ccc(Nc2ccccc2)cc1,Potency,[1],20 µM (active)
same,Potency,[2],28.3 µM (active)
same,Potency,[3],31.7 µM (active)
same,Potency,[4],inactive
same,Potency,[5],inactive
CCCCCCCCSCCO,Potency,[1],20 µM (active)
same,Potency,[2],44.8 µM (active)
same,Potency,[3],39.9 µM (active)
same,Potency,[4],inactive
same,Potency,[5],inactive
CCc1c2c(nc3ccc(OC(=O)N4CCC(N5CCCCC5)CC4)cc13)-c1cc3c(c(=O)n1C2)COC(=O)[C@]3(O)CC,Potency,[1],inactive
same,Potency,[2],inactive
same,Potency,[3],inactive
same,Potency,[4],inactive
same,Potency,[5],inactive
CC(=O)[C@H]1CC[C@H]2[C@@H]3C=CC4=CC(=O)CC[C@@]4(C)[C@@H]3CC[C@]12C,Potency,[1],2.75 µM (active)
same,Potency,[2],38.9 µM (active)
same,Potency,[3],inactive
same,Potency,[4],inactive
same,Potency,[5],inactive
O=S(=O)(c1ccccc1)c1ccc(Cl)cc1,Potency,[1],3.99 µM (active)
same,Potency,[2],inactive
same,Potency,[3],44.8 µM (active)
same,Potency,[4],inactive
same,Potency,[5],inactive
CC(C)OCC1CO1 (stereo unspecified),Potency,[1],inactive
same,Potency,[2],inactive
same,Potency,[3],inactive
same,Potency,[4],inactive
same,Potency,[5],inactive
Nc1nc(Cl)nc2c1ncn2[C@@H]1O[C@H](CO)[C@@H](O)[C@@H]1F,Potency,[1],inactive
same,Potency,[2],inactive
same,Potency,[3],inactive
same,Potency,[4],inactive
same,Potency,[5],inactive
CO[C@H]1O[C@H](CO)[C@@H](O)[C@H](O)[C@H]1O,Potency,[1],inactive
same,Potency,[2],inactive
same,Potency,[3],inactive
same,Potency,[4],inactive
same,Potency,[5],inactive
CC(C)c1nnc2ccc(-c3ocnc3-c3cc(F)ccc3F)cn12,Potency,[1],56.4 µM (active)
same,Potency,[2],5.64 µM (active)
same,Potency,[3],35.6 µM (active)
same,Potency,[4],inactive
same,Potency,[5],inactive
O=C(O)C(Cc1cc(I)c(O)c(I)c1)c1ccccc1 (stereo unspecified),Potency,[1],inactive
same,Potency,[2],9.77 µM (active)
same,Potency,[3],24.5 µM (active)
same,Potency,[4],inactive
same,Potency,[5],inactive
CCCCCCCCCCCC(=O)[O][Sn]([CH2]CCC)([CH2]CCC)[O]C(=O)CCCCCCCCCCC,Potency,[1],inactive
same,Potency,[2],inactive
same,Potency,[3],inactive
same,Potency,[4],inactive
same,Potency,[5],inactive
Cc1cc(O)c(C(C)C)cc1Cl,Potency,[1],35.6 µM (active) and 24.5 µM (active)
same,Potency,[2],14.2 µM (active) and 15.5 µM (active)
same,Potency,[3],20 µM (active) and 15.5 µM (active)
same,Potency,[4],inactive
same,Potency,[5],inactive
CC(C)C(=O)O,Potency,[1],inactive
same,Potency,[2],inactive
same,Potency,[3],inactive
same,Potency,[4],inactive
same,Potency,[5],inactive
CCCCCCCCCCCCCCC[C@H](O)[C@@H](N)CO,Potency,[1],inactive
same,Potency,[2],inactive
same,Potency,[3],inactive
same,Potency,[4],inactive
same,Potency,[5],inactive
NC(=O)N(O)[C@@H]1COc2cc(OCc3ccccc3)ccc21,Potency,[1],5.03 µM (active)
same,Potency,[2],7.96 µM (active)
same,Potency,[3],5.03 µM (active)
same,Potency,[4],inactive
same,Potency,[5],2.52 µM (active)
CC1CN(c2cc3c(cc2F)c(=O)c(C(=O)O)cn3-c2ccc(F)cc2F)CCN1 (stereo unspecified),"activity change, negative = inhibition",[1],31.4% [at 10.5 µM]
same,"activity change, negative = inhibition",[2],2.17% [at 10.5 µM]
same,"activity change, negative = inhibition",[3],1.79% [at 10.5 µM]
same,"activity change, negative = inhibition",[4],3.92% [at 6.97 µM]
same,"activity change, negative = inhibition",[5],4.32% [at 10.5 µM]
CC1=NN(c2ccc(C(=O)O)cc2)C(=O)C1,Potency,[1],20 µM (active)
same,Potency,[2],inactive
same,Potency,[3],inactive
same,Potency,[4],inactive
same,Potency,[5],inactive
CCCOCCOCCO,Potency,[1],inactive
same,Potency,[2],inactive
same,Potency,[3],inactive
same,Potency,[4],inactive
same,Potency,[5],inactive
C/C=C/C=C/CCCCCCCO,Potency,[1],25.2 µM (active)
same,Potency,[2],7.1 µM (active)
same,Potency,[5],15.9 µM (active)
CN1Cc2cc(C(=O)N3CCC(C4CCNCC4)CC3)ccc2N[C@@H](CC(=O)O)C1=O,Potency,[1],inactive
same,Potency,[3],inactive
same,Potency,[4],inactive
same,Potency,[5],inactive
CCn1nc(C)c2c1C(=O)NCC(c1ccc(O)cc1)=N2,Potency,[1],inactive
same,Potency,[3],63.3 µM (active)
same,Potency,[4],inactive
same,Potency,[5],31.7 µM (active)
CCOc1cc(N)c(Cl)cc1C(=O)NCC1CN(Cc2ccc(F)cc2)CCO1 (stereo unspecified),Potency,[1],3.47 µM (active)
same,Potency,[3],1.55 µM (active)
CC(=O)Oc1ccc2c(c1)CC[C@@H]1[C@@H]2CC[C@]2(C)[C@@H](O)CC[C@@H]12,Potency,[1],24.5 µM (active)
same,Potency,[2],inactive
same,Potency,[4],inactive
same,Potency,[5],inactive
CCC(C)=O,Potency,[1],inactive
same,Potency,[2],inactive
same,Potency,[4],inactive
same,Potency,[5],inactive
